In PubChem BioAssay AID1063 (University of Pittsburgh Molecular Library Screening Center, 2008):
In all, about 200,000 compounds went through this assay and about 18,000 (9%) were called active. Cut-off read from the data, not from the text of the source: active = inhibition above about 50%; inactive = the rest. The full list was thinned out, with actives kept by preference.

Assay: Leishmania major promastigote growth inhibition, primary screen (AID 1063);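 note: promastigotes grown with compound for 44 hours at 28 °C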
Conditions: Leishmania major promastigotes, resazurin fluorescence viability; at 10 µM; hits give high values
For CCOC(=O)c1sc(NC(=O)CSc2nc(O)c(Cc3ccccc3)c(=O)[nH]2)nc1C, the inhibition was -5.06% (inactive).
For COCCCn1c(CCC(=O)O)ccc1-c1ccc(F)cc1, the inhibition was 2.69% (inactive).
With CCCN(CCC)CCNC(=O)c1cc2c(C)nc3ccccc3c2o1 the inhibition was 56.9% (active).
In the case of COc1cc(OC)nc(N/N=C(\c2ccccc2)c2ccncc2)n1, the inhibition is reported as -5.12% (inactive).
In the case of O=C(COc1ccc(Br)cc1F)NC1CCN(Cc2ccccc2)CC1, the inhibition is reported as 93.2% (active).
With O=C(CCCCCn1c(=O)[nH]c2ccccc2c1=O)NCCc1c[nH]c2ccccc12 the inhibition was 97.7% (active).
With COc1ccc(/C=C/C2=CC(C)(C)NC(=S)N2)c(OC)c1 the inhibition was 1.29% (inactive).
With C/C(=N\Nc1nc(Nc2ccccc2)nc(N2CCOCC2)n1)c1cccs1 the inhibition was 5.71% (inactive).
For CC1CCCC(NC(=O)c2cccc(N3CCCC3=O)c2)C1C (configuration not stated), the inhibition was -7.83% (inactive).
In the case of Cn1c(=O)cc(OCCCC(=O)N2CCN(Cc3ccc4c(c3)OCO4)CC2)c2ccccc21, the inhibition is reported as 11.9% (inactive).
In the case of CCOC(=O)c1c(C)[nH]c2c1-c1ccccc1C(=O)C2=O, the inhibition is reported as 100% (active).
With O=C(Nc1ccc(F)c([N+](=O)[O-])c1)C1CC(=O)N(Cc2ccccc2)C1 (configuration not stated) the inhibition was 8.12% (inactive).
With CC1(C)CC(=O)c2ccc(O)cc2O1 the inhibition was -5.54% (inactive).
With S=C(NCCc1ccccc1)N1CCCCC1 the inhibition was -2.11% (inactive).
With CN1/C(=C\C(=O)c2cccnc2Cl)C(C)(C)c2ccccc21 the inhibition was 55.5% (active).
With CCOc1ccc(-c2nnc(-c3ccco3)o2)cc1 the inhibition was 2.35% (inactive).
For COc1ccc(Br)cc1/C=N/Nc1ccc(Cl)c(C(=O)O)c1, the inhibition was -11.3% (inactive).
In the case of O=C(Nc1ccc(F)cc1)N1CCN(c2ccc(F)cc2)CC1, the inhibition is reported as -0.19% (inactive).
In the case of CN(C)c1ccc(/C=C2\NC(=S)N(Cc3ccccc3)C2=O)cc1, the inhibition is reported as 96.8% (active).
With COc1cc(NC(=O)CSc2nnc3ccc(-c4ccncc4)nn23)cc(OC)c1 the inhibition was -2.79% (inactive).
With CCc1cccc(C)c1NC(=S)N(CCCN1CCN(C)CC1)Cc1cccs1 the inhibition was 22.3% (inactive).
In the case of COc1ccc(CC(=O)Nc2ccc(C(=O)NC(C)(C)C)cc2)cc1, the inhibition is reported as -5.15% (inactive).
For O=C(NCC(O)c1ccc([N+](=O)[O-])cc1)C1CCCCC1 (configuration not stated), the inhibition was -8.78% (inactive).
With CN(C)c1ccc(NC(=O)CSc2n[nH]c(-c3ccco3)n2)cc1 the inhibition was 47% (inactive).
For Cc1ccc(NC(=O)C(=O)NCC2CCN(C(=O)c3cccc([N+](=O)[O-])c3)CC2)cc1, the inhibition was 23% (inactive).
With Cc1nn(Cc2ccccc2)c(C)c1C(=O)NCCN1C(=O)S/C(=C\c2ccc(F)cc2)C1=O the inhibition was -6.47% (inactive).
For CNS(=O)(=O)c1cnccc1N1CCN(c2cccc(C)c2)CC1, the inhibition was 8.07% (inactive).
With Cc1ccc(C(=O)/C=C/c2c(C)nn(-c3ccccc3)c2Cl)cc1 the inhibition was 73.7% (active).
With Cc1[nH]n(-c2ccc([N+](=O)[O-])cc2)c(=O)c1C=NCCN1CCN(C(=O)c2ccccc2F)CC1 the inhibition was -1.62% (inactive).
With O=C(N/N=C/c1ccc(O)cc1)/C(=C/c1ccc([N+](=O)[O-])cc1)NC(=O)c1ccccc1 the inhibition was -2.54% (inactive).
With Cc1csc(NC(=O)Nc2ccccc2[N+](=O)[O-])n1 the inhibition was 4.81% (inactive).
In the case of O=C1CCCC2=C1C(c1ccccc1)n1c(s/c(=C/c3cccc(F)c3)c1=O)=N2 (configuration not stated), the inhibition is reported as 60.3% (active).
